Bioassay records: PubChem, National Center for Advancing Translational Sciences (NCATS)
In the library only some 12% were active in any assay of this set; here they are far more common.
ALDH1A1 block = inhibitors of human aldehyde dehydrogenase 1A1; P00352; Purified ALDH1A1, NADH fluorescence, propionaldehyde substrate; Potency, µM (doses to about 75.3 µM), actives largely listed as inhibitors; hit rate 7.3% among 220,000; AID 1030; active = well fitted inhibition curve with a large enough effect, not every such curve was filed as active; inconclusive = small, poorly fitted or top-dose-only effect, or another doubt; inactive = no such curve, though single readings can be large or run the other way
Target sequence (P00352 whole entry, looked up): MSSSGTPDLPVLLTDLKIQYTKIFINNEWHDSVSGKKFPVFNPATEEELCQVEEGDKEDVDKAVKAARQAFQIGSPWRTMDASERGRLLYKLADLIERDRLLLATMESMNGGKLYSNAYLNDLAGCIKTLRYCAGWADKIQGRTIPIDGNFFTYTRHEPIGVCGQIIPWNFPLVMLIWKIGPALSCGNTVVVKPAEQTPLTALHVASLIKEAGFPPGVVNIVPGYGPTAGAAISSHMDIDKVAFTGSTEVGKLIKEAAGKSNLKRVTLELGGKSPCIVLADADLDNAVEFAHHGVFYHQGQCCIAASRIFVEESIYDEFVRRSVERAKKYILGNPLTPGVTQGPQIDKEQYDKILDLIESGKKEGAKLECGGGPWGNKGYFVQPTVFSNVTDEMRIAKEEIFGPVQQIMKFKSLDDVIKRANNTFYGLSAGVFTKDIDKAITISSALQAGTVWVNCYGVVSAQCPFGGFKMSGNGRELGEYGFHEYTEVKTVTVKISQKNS
VP16 counter = Gal4-VP16 reporter inhibition counter-screen. Drosophila S2 Gal4-VP16 UAS-luciferase, luminescence, 20 h. Potency, µM (series often up to 53.6 µM), usual class: inhibitors. hit rate 3.5% among 310,000;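 note: Gal4-VP16 expression switched on by copper sulfate through the metallothionein promoter; nearly all actives have a fitted effect of over 50% in size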
Sfp PPTase inh = blocks B. subtilis Sfp PPTase activity; Q9F4F7; Biochemical Sfp PPTase activity, qHTS; Potency, µM, hits mostly inhibitors; hit rate 3.5% among 310,000; AID 1490;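 note: the enzyme is Sfp with the accession as filed and its product quenches rhodamine fluorescence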
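Compounds were incubated with enzyme (final 15 nM) for 15 min at room temperature before substrate addition started the reaction. Fluorescence at 525 nm excitation, 598 nm emission was recorded immediately and after 30 minutes.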
PLK1 PBD block = inhibitors of human PLK1 polo-box domain binding; Plk1 PBD binding of FITC phosphopeptide, fluorescence polarization; hit rate 2.8% among 360,000; Potency, µM, most hits filed as inhibitors; P53350; note: series mostly up to about 57 µM; nearly all actives have a fitted effect of over 65% in size
RORgamma inh = inhibitors of mouse ROR gamma transcriptional activity | Drosophila S2 Gal4-RORgamma UAS-luciferase reporter, 20 h | P51450 | hit rate 5.4% among 310,000 | Potency, µM (titrated, usually from 53.6 µM), usual class: inhibitors; note: nearly all actives have a fitted effect of over 60% in size
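Stable Schneider cell line, Gal4 DNA-binding domain fused to ROR gamma, UAS-luciferase. Cmpd 1 hr RT → CuSO4 700 uM final → 20 hr RT → luciferase reagent 10 min → luminescence.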
Each line names hits and unclear results; the compound was inactive in the other large screens. Unless noted, calls come from the whole dose curve; as a rule, active = well fitted curve in the direction sought with a large enough effect; inconclusive = small, poorly fitted or top-dose-only effect, or another doubt; inactive = no such curve, though single readings can be large; an effect the other way counts as inactive or inconclusive.

Cc1cc(Sc2nc(N)ncc2[N+](=O)[O-])ncn1	ALDH1A1 block inconclusive, VP16 counter inconclusive, Sfp PPTase inh 22µM, PLK1 PBD block inconclusive, RORgamma inh 0.79µM
COc1cc(C(O)c2nc(-c3cccc(C#N)c3)cs2)ccc1F (stereo unspecified)	none (no result: ALDH1A1 block, VP16 counter, Sfp PPTase inh, RORgamma inh)
COc1ccc2ccccc2c1/C=N/Nc1ccc(Cl)c(C(=O)O)c1	PLK1 PBD block inconclusive (no result: ALDH1A1 block)
Cc1ccc(-n2cccc2/C=C2/NC(=O)N(CC(=O)Nc3cccc(C)c3)C2=O)cc1	VP16 counter inconclusive
Oc1c(Cl)cc(CN2CCCCC2)c2cccnc12	VP16 counter 3.5µM, RORgamma inh 4.5µM (no result: ALDH1A1 block, PLK1 PBD block)
Cn1ccc2c(N3CCCCCCC3)cc3c(c21)C1CCC3O1 (stereo unspecified)	none (no result: ALDH1A1 block, VP16 counter, Sfp PPTase inh, RORgamma inh)
COc1ccccc1S(=O)(=O)N[C@@H]1CC[C@@H](CCn2cc(C3CC3)nn2)O[C@@H]1CO	none (no result: ALDH1A1 block, VP16 counter, Sfp PPTase inh, RORgamma inh)
O=C(Nc1ccc(N2CCOCC2)c(Cl)c1)c1ccccc1Cl	none
COc1ccc(/C=C/N(CCc2ccc(OC)c(OC)c2)C(=O)C(F)(F)F)cc1	none (no result: PLK1 PBD block)
CCCN(CCC)C[C@@H]1CCCCN1CCNC(=O)N1c2ccccc2C(=O)Nc2cccnc21	none (no result: PLK1 PBD block)
Nc1ncnc2c1nc(Br)n2[C@H]1O[C@H]2COP(=O)(O)O[C@H]2[C@@H]1O	none (no result: PLK1 PBD block)
CCCNC(=O)Cn1nc(-c2ccccc2OC)ccc1=O	none (no result: ALDH1A1 block, VP16 counter, Sfp PPTase inh, RORgamma inh)
CC(O)(CC(=O)CC(=O)c1ccccc1)c1ccccc1 (stereo unspecified)	none (no result: ALDH1A1 block, VP16 counter, Sfp PPTase inh, RORgamma inh)
CNc1cc(C)nc(N2CCOCC2)n1	none
O=C(C1=NOC(CNc2ncc(C(F)(F)F)cc2Cl)C1)N1CCOCC1 (stereo unspecified)	none
Cc1ccc(NC(=S)NCc2ccc(F)cc2)c(C)c1	VP16 counter 5.6µM, RORgamma inh 5.6µM (no result: ALDH1A1 block)
Cc1cccc2sc(N(CCCN(C)C)C(=O)c3nc4ccccc4s3)nc12	ALDH1A1 block inconclusive, VP16 counter inconclusive, Sfp PPTase inh 79µM, RORgamma inh inconclusive
CC1CCN(S(=O)(=O)c2cc(C(=O)N3CCN(c4ccccc4)CC3)ccc2Br)CC1	none (no result: ALDH1A1 block, VP16 counter, Sfp PPTase inh, RORgamma inh)
Cc1ccccc1-c1cc(-c2ccccc2O)on1	RORgamma inh 13µM
Cc1ccc(N2C(=O)CC(N(O)C3CC(=O)N(c4ccc(C)cc4)C3=O)C2=O)cc1 (stereo unspecified)	ALDH1A1 block 2.82µM
COc1ccc(C)cc1NCc1cccc(OC)c1OC	ALDH1A1 block inconclusive, RORgamma inh 18µM
COc1ccccc1C1C2=C(CC(C)(C)CC2=O)N(CC(=O)O)C2=C1C(=O)CC(C)(C)C2	none (no result: ALDH1A1 block)
CCCCCC(=O)Nc1nnn(CCC)n1	none
O=C(CCS(=O)(=O)c1cccc2nonc12)NCCc1ccccc1	ALDH1A1 block 22µM
CC(C)(C)c1ccc(-c2cc(-c3ccccc3O)[nH]n2)cc1	VP16 counter 7.1µM, RORgamma inh inconclusive (no result: ALDH1A1 block)
Oc1ccc(Cl)cc1N=Nc1ccccc1	none (no result: ALDH1A1 block)
C[C@@H](NC(=O)c1nc[nH]c1C(=O)NCCCCCNC(=O)OC(C)(C)C)c1ccccc1	none (no result: ALDH1A1 block, VP16 counter, Sfp PPTase inh, RORgamma inh)
CCOc1ccc(N(CC(=O)NCCSCc2ccco2)S(=O)(=O)c2ccc(C)cc2)cc1	none (no result: ALDH1A1 block)
COC(=O)CSc1nc2ccccc2nc1SCC(=O)OC	ALDH1A1 block inconclusive, Sfp PPTase inh 50µM
Cc1ccc(CN(C)C(=O)c2cc(COc3ccc(F)cc3Cl)on2)o1	ALDH1A1 block 7.1µM, Sfp PPTase inh 35µM, PLK1 PBD block 15µM
COc1cc(CCCN2C(=O)C(=O)NC[C@@H]2CC2CCCCC2)cc(OC)c1OC	none (no result: ALDH1A1 block, VP16 counter, Sfp PPTase inh, RORgamma inh)
COc1cc2c(cc1OC)C1=NC(=O)CN1C(SCc1ccccc1)=N2	ALDH1A1 block inconclusive, Sfp PPTase inh inconclusive, PLK1 PBD block 26.7µM
COC(=O)[C@@H]1[C@@H](O)[C@]2(O)c3ccccc3O[C@]2(c2ccccc2)[C@H]1c1ccccc1	none (no result: PLK1 PBD block)
CC(C)=NO[C@@H](C)CN1CCCCc2nc(C)c(C)cc21	none (no result: PLK1 PBD block)
CC(C)(C)NC(=O)C(c1ccc(F)cc1)N(Cc1ccco1)C(=O)c1csnn1 (stereo unspecified)	none
CC1(c2ccccc2Cl)NC(=O)N(CC(=O)N2c3ccccc3NC(=O)C2(C)C)C1=O (stereo unspecified)	none (no result: ALDH1A1 block, VP16 counter, Sfp PPTase inh, RORgamma inh)
COc1ccc(-c2nc3cnc(OC)nc3n(Cc3cccc(OC)c3)c2=O)cc1	ALDH1A1 block inconclusive (no result: PLK1 PBD block)
CCN(CC(=O)Nc1ccccc1C(F)(F)F)C(=O)CCS(=O)(=O)c1ccc(C)cc1	none (no result: ALDH1A1 block, VP16 counter, Sfp PPTase inh, RORgamma inh)
O=C(Cc1ccccc1)N1CCc2ccccc21	ALDH1A1 block inconclusive, VP16 counter inconclusive
O=C(N/N=C/C=C\c1ccccc1[N+](=O)[O-])c1ccncc1	ALDH1A1 block inconclusive, VP16 counter inconclusive, RORgamma inh 10µM
Cn1c2c(c(=O)n(C)c1=O)C(c1ccccc1F)C(C#N)=C(N)O2 (stereo unspecified)	ALDH1A1 block inconclusive, PLK1 PBD block inconclusive
CCOC(=O)C1=C(C)Nc2ccccc2S1	Sfp PPTase inh 50µM, PLK1 PBD block inconclusive (no result: ALDH1A1 block)
CC1=CC(C)(C)NC(=S)N1c1ccccc1C	RORgamma inh 2.2µM
CC(C)C(=O)NC(c1ccco1)c1ccc2cccnc2c1O (stereo unspecified)	VP16 counter 5µM, RORgamma inh 2.8µM
O=C1C2C3C=CC(C3)C2C(=O)N1/N=C/c1ccc(-c2ccccc2[N+](=O)[O-])o1 (stereo unspecified)	ALDH1A1 block 2.2µM, RORgamma inh inconclusive
Cc1ccccc1NC(=S)Nc1ccccn1	VP16 counter 1.58µM, Sfp PPTase inh 56.2µM, PLK1 PBD block inconclusive, RORgamma inh 0.501µM (no result: ALDH1A1 block)
c1ccc(CN2CCN(c3ncnc4c3[nH]c3ccccc34)CC2)cc1	ALDH1A1 block inconclusive, VP16 counter 15.8µM, RORgamma inh inconclusive
O=[N+]([O-])c1ccc(/C=N/NC(=S)Nc2ccc(Cl)cc2Cl)s1	VP16 counter inconclusive, Sfp PPTase inh 56µM, RORgamma inh inconclusive (no result: ALDH1A1 block)
Cc1noc(C)c1C(=O)Nc1nnc(-c2ccccc2)s1	VP16 counter inconclusive, RORgamma inh 11µM
C=CCn1c(COC)nnc1SCC(=O)c1ccc(F)cc1	ALDH1A1 block 11µM, Sfp PPTase inh inconclusive
CNC(=O)c1nc(C)n(-c2ccc(Cl)cc2Cl)n1	PLK1 PBD block 3.77µM
CCOC(=O)N1CCN(C(=O)c2ccc(Cn3c(=S)[nH]c4cc(OCC)c(OCC)cc4c3=O)cc2)CC1	RORgamma inh inconclusive
Cc1cccc(-c2c3c(=O)n(C)c(=O)n(C)c3cn2-c2ccccc2O)c1	ALDH1A1 block inconclusive, Sfp PPTase inh 50µM, RORgamma inh inconclusive
CCc1ccc(/C=C2\CN(CC)Cc3c2nc2ccccc2c3C(=O)O)cc1	ALDH1A1 block inconclusive, Sfp PPTase inh 2.5µM
Cc1cnc(C(=O)Nc2nnc(SCc3c(Cl)cccc3Cl)s2)cn1	VP16 counter 5µM, RORgamma inh 2µM
CCC(=O)N1CCC1(C)C(=O)Nc1ccc(Cl)c(Cl)c1 (stereo unspecified)	none (no result: ALDH1A1 block, VP16 counter, Sfp PPTase inh, RORgamma inh)
O=C(CNC(=O)c1sc2ccccc2c1Cl)OCc1ccccc1	none (no result: ALDH1A1 block)
CC(C)C[C@@H](CNCC(=O)[C@H](Cc1ccccc1)NC(=O)c1[nH]cnc1C(=O)N[C@H](CN)CC(C)C)NC(=O)c1nc[nH]c1C(=O)N[C@@H](CC(=O)O)C(=O)O	PLK1 PBD block 34µM (no result: ALDH1A1 block, VP16 counter, Sfp PPTase inh, RORgamma inh)
O=C(CSc1nnc(-c2ccc(O)cc2)o1)N1CCOCC1	none
Cn1c(=S)[nH]c(=O)c2ncc(=O)[nH]c21	Sfp PPTase inh 71µM
